Bioassay records from PubChem.
Pf Dd2 inh = Plasmodium falciparum Dd2 growth inhibition | P. falciparum Dd2 growth, SYBR Green, 72 h | Potency, µM (series often up to 28.9 µM), for the others: top-dose activity, negative = inhibition, most hits filed as inhibitors | 120,000 compounds, 4.3% hits | AID 1347417; active means well fitted inhibition curve with a large enough effect;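 further: plate controls were DMSO vehicle for no effect and reference drug for full effect; nearly all actives have a fitted effect of over 65% in size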
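Infected erythrocytes (Dd2, 0.3% parasitemia, 2.5% hematocrit final) are added to compound in RPMI-1640/Albumax II medium, grown 72 h at 37C in low oxygen, then lysed with saponin/Triton-X containing SYBR Green and read by fluorescence.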
An asterisk follows results filed as active; i = inactive; [ ] = another dose, or the depositor's remark. This excerpt belongs to a sample that is enriched for hits. Potency means the concentration at half of the fitted maximal effect.

SMILES	Pf Dd2 inh
CC(C)NC(=O)N1CCC2(CC1)CN(Cc1ccncc1)Cc1ccccc1O2	2%
COc1ccc(-c2[nH]ncc2C(=O)NCc2cccc(OC)c2)cc1	22%
CCN(c1ccc2c(c1)OCO2)C1CN(C(=O)OC(C)(C)C)C1	-14%
CCC(=O)Nc1cccc(OCC(=O)NCc2sc(C)nc2CC)c1	-1%
CNC(=O)[C@@H]1CN(C(=O)c2ccc(Cl)cc2OC)C[C@H]1c1nc(C)no1	9%
O=C(NCc1ccccc1)N1CCC(Cc2nc(-c3ccccc3)n[nH]2)C1 (configuration not stated)	-11%
Cn1c(C(=O)NCC2CC2)nc2nc(-c3ccccc3)c(Cl)cc21	-13%[44.1 µM]
CC(=O)Nc1ccc(C(=O)N2C3CCC2CN(C(C)C)C3)cc1	11%
COCC(=O)N1CCc2nc(C)nc(-c3ccc(OC)cc3)c2C1	8%[44.1 µM]
Cc1nc(-c2cn(C3CCCN(C(=O)c4cccc(N(C)C)c4)C3)nn2)no1 (configuration not stated)	i
COc1ccc(-c2nc3c(c(SCC(=O)Nc4cccc(O)c4)n2)Cc2c(CO)cnc(C)c2O3)cc1	5.6µM*
COCCNC(=O)C1Cn2cccc2C(=O)N1Cc1ccccc1 (configuration not stated)	11%
CCCCN(C)CCCNC(=O)c1ccc2nc(N3CCCCC3)sc2c1	8.9µM*
COc1ccc(N2CCN(CC(O)COc3ccc(C)cc3C)CC2)cc1 (configuration not stated)	1%
Cc1nc(C2CCN(C(=O)CNC(N)=O)CC2)cc(N2CCOCC2)n1	-7%
CCCCN(C)CC(O)Cn1cc(/C=C/C(=O)c2ccc(C)cc2)c2ccccc21 (configuration not stated)	2.5µM*
COCC(=O)Nc1ccc2ncnc(N3CCCCC3)c2c1	-18%
CN1CCCCC12Cc1ccccc1CN(C(=O)CCCC(=O)O)C2 (configuration not stated)	22%
